The source of these data is PubChem BioAssay.

Several values for one entry are separate records, joined by “and”; a condition that tells them apart may be missing. Identical values can stand only once. Records with an inconclusive call do not appear. Activity calls are given as the source filed them. Unless noted, no cut-off is given here; in the data, nearly all actives have AC50 up to about 26 µM.

A short description of assay [1]: stimulators of nuclear beta-catenin in C2C12, primary screen, imaging, WNT3A-conditioned medium, mouse C2C12, NPC library (AID 1117326; in the data active = nuclear beta-catenin stimulation mostly above about 4.2%, no sharp cut-off; inactive = mostly below about 10%). The note with it: stronger effect = higher value.
Assay [2] in a line: stimulators of insulin release from INS-1E, primary screen, cell-based, 5 mM glucose, NPC library (AID 1117329;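 active = compound raises insulin release from rat beta cells at 5 mM glucose, no numeric limit stated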). The note with it: rat INS-1E insulin secretion, at 10 µM, stronger effect = higher value.
Assay [3] in a line: growth inhibition of GSK3B-pretreated HCT116 cells – cell-based, CellTiter-Glo, 0.2 to 20 µM (AID 1117336;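 active = compounds lowering colon cancer cell viability after pretreatment blocking the GSK3B kinase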). The note with it: HCT116 viability after GSK3B inhibitor, at 20 µM, stronger effect = higher value. (In general: ATP-based viability assays read luminescence as a measure of living cells.)
A short description of assay [4]: inhibition of endothelial tube formation, primary screen, imaging, VEGF stimulated, CD31 staining, tube area, NPC library (AID 1117340;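 active = compound that reduces growth-factor-driven endothelial tube area in a mixed cell culture, no cutoff stated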). The note with it: VEGF-stimulated ADSC/ECFC co-culture, at 10 µM, stronger effect = higher value.
Assay [5] can be described thus: glucagon-like peptide 1 release enhancers, primary assay, NCI-H716 cell line, NPC library (AID 1117341;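 active = compound raises GLP1 secretion from the human gut endocrine cells, with no numeric limit stated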). The note with it: NCI-H716 cells, at 10 µM, stronger effect = higher value.
A short description of assay [6]: HCT116 colon cancer cell growth inhibition, primary screen, CellTiter-Glo luminescence, NPC library (AID 1117342;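 active = compounds that lower survival of HCT116 colon cancer cells in the luminescence readout, no numeric limit stated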). The note with it: at 20 µM (top of the series).
The nature of assay [7]: CellTiter-Glo luminescent readout of SW480 viability loss, NPC library primary (AID 1117343;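 active = compounds that lower viability of the colon cancer cells in the luminescence readout, with no numeric limit stated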). The note with it: CellTiter-Glo luminescence; at 20 µM (top of the series) unless noted.
The nature of assay [8]: decreased DLD-1 cellular survival, CellTiter-Glo luminescent readout, NPC compound collection, primary HTS (AID 1117346;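 active = compounds that lower survival of DLD-1 colon cancer cells in the luminescence readout, no cutoff given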). The note with it: DLD-1 viability, CellTiter-Glo luminescence; at 20 µM (top of the series).
A short description of assay [9]: growth inhibition of DIPG glioma cells, dose response, cell-based, SU-DIPG-XVII, MIPE5.0, CellTiter-Glo, qHTS (AID 1347060).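 For AC50: cells exposed to compound for 48 hours before viability readout.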 The note with it: SU-DIPG-XVII viability, CellTiter-Glo ATP luminescence.
A short description of assay [10]: viability loss in pontine glioma line – cell-based, SU-DIPG-XXV, MIPE5.0, CellTiter-Glo, qHTS, dose response (AID 1347065).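 Note: cells exposed to compound for 48 hours before ATP readout.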 The note with it: CellTiter-Glo ATP luminescence.
Assay [11] in a line: SU-DIPG-XXV glioma cell viability, MIPE5.0 library, qHTS (AID 1347068; cut-off not given, nearly all actives have IC50 up to about 30 µM;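 for IC50: cells exposed to compound for 48 hours before viability readout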). Background: In qHTS, concentration-response curves come from the screen itself.
A short description of assay [12]: growth inhibition of DIPG glioma cells, dose response, cell-based, SU-DIPG-XIII, MIPE4.0, CellTiter-Glo, qHTS (AID 1347061; cut-off not given, nearly all actives have AC50 up to about 37 µM;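 note: cells exposed to compound for 48 hours before readout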). The note with it: SU-DIPG-XIII viability, CellTiter-Glo ATP luminescence.
A short description of assay [13]: growth inhibition of DIPG glioma cells, dose response, cell-based, JHH-DIPG-1, MIPE4.0, CellTiter-Glo, qHTS (AID 1347062; cut-off not given, nearly all actives have AC50 up to about 27 µM;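 for AC50: cells exposed to compound for two days before readout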). The note with it: JHH-DIPG-1 viability, CellTiter-Glo ATP luminescence.
Assay [14] is described as follows: SU-DIPG-VI glioma cell viability, MIPE4.0 library, CellTiter-Glo luminescence, qHTS (AID 1347066; cut-off not given, nearly all actives have AC50 up to about 30 µM;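 note: cells exposed to compound for 48 hours before readout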). The note with it: CellTiter-Glo ATP luminescence.
The nature of assay [15]: sensitizers of A549 cells to miR-34 induction, primary screen, imaging, A549 dox-inducible miR-34, nuclei and caspase counts (AID 1347080;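 active = compounds whose cell count with miR-34 switched on is under 0.7 times the count with it off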). The note with it: A549 miR-34 inducible, Hoechst nuclei count, 48 h.
A short description of assay [16]: survival rescue of mitochondrial mutant cells in low glucose, primary screen, MELAS cybrids, Rieske KO mouse fibroblasts, CellTiter-Glo (AID 1508586;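 active = mean z-score across replicates of 1.96 or higher in either the MELAS or the Rieske mutant cell line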;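 note: z relative to plate mean and SD of compound and empty wells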).
Assay [17] in a line: viability rescue of complex I mutant cybrids, primary screen, cell-based, galactose medium, ATP luminescence (AID 1645843;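 active = z-score of at least 1.8 in each of two replicates, scored against plate mean and spread of sample wells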;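 note: positive z means more ATP and so rescue of galactose-driven cybrid death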). The note with it: complex I mutant cybrid cells, 72 h, stronger effect = higher value.
Assay [18] in a line: liver-stage malaria parasite growth inhibition, primary screen, cell-based, HepG2, luciferase luminescence, HepG2 viability (AID 624349; in the data active = parasite load remaining mostly below about 12%, no sharp cut-off; inactive = mostly above about 10%;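 note: 100% = mean of DMSO negative control wells on the same plate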). The note with it: P. berghei liver stage in HepG2, luciferase luminescence, concentration not given here; parasite load remaining: stronger effect = lower value; viability: measured here: HepG2 viability without parasites.

In the case of `O=[N+]([O-])c1cncn1CCN1CCOCC1`, the nuclear beta-catenin stimulation in assay [1] (at 10 µM) is -1.1% (inactive); in [1] (stimulation, at 2 µM), 0.4%. Further, the insulin secretion stimulation in assay [2] was 0.4% (inactive). Besides, the viability decrease in assay [3] was -4.6% (inactive). In addition, in [4], the tube area decrease was 13.6% (inactive). In addition, in assay [5], the GLP1 secretion stimulation was -1.3% (inactive). Also, the inhibition of viability in [6] was -5% (inactive). Further, the viability decrease (inhibition) in [7] is -2.7% (inactive); in [8], -11.2% (inactive). Further, the molecule was classed as inactive in assay [9], in assay [10] and in assay [11].
`COc1ccc2cccc(CCNC(C)=O)c2c1`: the nuclear beta-catenin stimulation in assay [1] (at 10 µM) is 1.6% (inactive); in assay [1] (stimulation, at 2 µM), -1%. For the same molecule, the insulin secretion stimulation in assay [2] is -1.5% (inactive). Moreover, the viability decrease in assay [3] was 2.7% (inactive). Also, the tube area decrease in assay [4] was 1% (inactive). The GLP1 secretion stimulation in assay [5] is -0.3% (inactive). Further, the inhibition of viability in [6] was 3.7% (inactive). For the same molecule, the viability decrease (inhibition) was -8.5% (inactive) in assay [7] and 3.3% (inactive) in [8]. Besides, the molecule was classed as inactive in assay [12], in assay [13], in [10], in assay [14] and in assay [11]. Further, the fold change was 0.904 (inactive) and 0.982 (inactive) and 0.944 (inactive) in assay [15] (stronger effect = lower value, cell number ratio, induced over uninduced); 0.381 and 0.908 and 0.855 in [15] (measured here: relative caspase fold change +Dox/-Dox). Moreover, the cell count was 8590 and 5820 and 7020 in assay [15] (measured here: total cells with miR-34 induction, stronger effect = lower value); 9510 and 5930 and 7430 in [15] (measured here: total cells without miR-34 induction). The z-score was 0.556 (inactive) and -0.393 (inactive) in [16] (MELAS cybrid survival, CellTiter-Glo 48 h, stronger effect = higher value); 0.28 and -0.0702 in assay [16] (Rieske KO mouse fibroblast survival, CellTiter-Glo 72 h); 0.205 (inactive) in [17].
One may read the AC50 as the concentration giving half of the maximal activity seen. For the molecule `Cc1cc(=O)c2c(O)c3c(O)cc(=O)c4c3c3c(cc(O)c1c23)C(C)(C)C=4O`, the nuclear beta-catenin stimulation was 46.6% (active) in [1] (at 10 µM) and 68.1% in assay [1] (stimulation, at 2 µM). In assay [2], the insulin secretion stimulation is 0.4% (inactive). Further, the viability decrease in [3] is 117% (active). Moreover, in [4], the tube area decrease was 54.9% (active). In addition, the GLP1 secretion stimulation in [5] was 8% (inactive). Moreover, in [6], the inhibition of viability was 124% (active). In addition, the viability decrease (inhibition) in [7] was 158% (active); in assay [8] it was 101% (active). Moreover, the AC50 in assay [12] is 11.8 µM (active); in assay [13], 0.743 µM (active); in assay [14], 0.105 µM (active).
Usually viability stands for a read-out of living cells in per cent, often relative to untreated cells. Turning to `Clc1ccc(C(Cn2ccnc2)OCc2c(Cl)cccc2Cl)c(Cl)c1` (configuration not stated), the parasite load remaining in assay [18] is 26.3% (inactive) and 91.5% (inactive). Moreover, the viability in assay [18] is 46.9% and 87.2%. The nuclear beta-catenin stimulation in [1] (at 10 µM) is 1.3% (inactive); in assay [1] (stimulation, at 2 µM) it was -1.1%. Further, the insulin secretion stimulation in [2] is 3.1% (inactive). In addition, the viability decrease in [3] was 110% (active). Besides, the tube area decrease in [4] is 107% (active). Besides, the GLP1 secretion stimulation in assay [5] was 35.3% (active). In assay [6], the inhibition of viability is 113% (active). Besides, the figures for the viability decrease (inhibition) in [7] and in [8] were 132% (active) and 101% (active), respectively. Also, the AC50 in assay [9] and in assay [10] was 23.5 µM (active) each time.
The term IC50 denotes the concentration needed to halve the response being measured. In the case of `C=CC(=O)Nc1cc2c(Nc3ccc(F)c(Cl)c3)ncnc2cc1OCCCN1CCOCC1`, the nuclear beta-catenin stimulation was 45.9% (active) in assay [1] (at 10 µM) and 9.2% in assay [1] (stimulation, at 2 µM). Besides, in [2], the insulin secretion stimulation is 1.6% (inactive). Also, the viability decrease in assay [3] was 108% (active). For the same molecule, in [4], the tube area decrease is 43.3% (active). Further, in assay [5], the GLP1 secretion stimulation was 2.8% (inactive). Also, the inhibition of viability in assay [6] is 112% (active). Moreover, the viability decrease (inhibition) in assay [7] is 130% (active); in assay [8] it was 101% (active). Further, the half-maximal activity concentration (AC50) in [9] was 6.61 µM (active); in assay [13], 18.7 µM (active); in assay [10], 6.61 µM (active); in [14] it was 14.8 µM (active). Also, the IC50 in assay [11] was 5.25 µM (active).
